SF1 inhibitor = blocks the human nuclear receptor SF-1; hit rate 0.55% among 65,000; CHO-K1 Gal4-SF-1 LBD luciferase reporter; inhibition, % at 10 µM; Q13285;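 active = inhibition above the mean inhibition of all tested compounds plus 3 SD, cut at about 48% in these data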
Target sequence (Q13285 whole entry, looked up, the tested form may be a part): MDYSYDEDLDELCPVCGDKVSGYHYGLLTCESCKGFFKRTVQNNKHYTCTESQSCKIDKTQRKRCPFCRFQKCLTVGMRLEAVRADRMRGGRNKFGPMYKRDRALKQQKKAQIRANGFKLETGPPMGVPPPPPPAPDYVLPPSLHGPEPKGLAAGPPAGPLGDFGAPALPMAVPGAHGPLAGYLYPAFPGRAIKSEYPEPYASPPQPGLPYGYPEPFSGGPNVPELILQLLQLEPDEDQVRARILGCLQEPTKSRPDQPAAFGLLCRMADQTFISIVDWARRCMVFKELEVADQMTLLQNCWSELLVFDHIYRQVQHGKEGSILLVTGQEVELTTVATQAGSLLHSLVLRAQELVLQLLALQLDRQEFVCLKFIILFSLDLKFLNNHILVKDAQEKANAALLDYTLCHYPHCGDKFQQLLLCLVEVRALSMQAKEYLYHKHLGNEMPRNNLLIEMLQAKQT
Of the large screens only hits and unclear results are named; the others gave an inactive call. The entries come from a sample that favours hits as a whole.

CSc1nc(=NC(C)=O)ss1	none
CC(=O)C1=C(C)OC(N)=C(C#N)C1c1ccco1 (stereo not given)	none
O=c1[nH]c2cccnc2n1Cc1ccco1	none
Cc1cc(/C=c2/sc3nc4ccccc4n3c2=O)c(C)n1-c1ccccn1	SF1 inhibitor 85
Cc1ccc2nc(-c3ccccc3)cn2c1	SF1 inhibitor 89
CCOc1ccc(-c2nc(CSCC(=O)NCCN3CCOCC3)c(C)o2)cc1	SF1 inhibitor 65
O=c1c2ccccc2cnn1-c1nc2ccccc2s1	SF1 inhibitor 90
COC(=O)c1ccc(C(=O)OC)c(NS(C)(=O)=O)c1	none
O=C(COc1ccc(Cl)cc1)NC1CCSC1=O (stereo not given)	none
CCCN1C=CC(=C2C(=O)c3ccccc3C2=O)C=C1	SF1 inhibitor 93
CCNC(=O)c1ccc(NS(=O)(=O)c2ccccc2)cc1	none
CC(C)c1nc(SCC(=O)Nc2ccc3c(c2)OCCO3)c2c(=O)n(C)c(=O)n(C)c2n1	none
CN1C2C=C3C(C#N)=C(N)C(C#N)(C#N)[C@@H](c4ccc(Cl)cc4)[C@@H]3C1CC2 (stereo not given in full)	SF1 inhibitor 49
CC(C)c1cc(C(=O)NC2CCCCC2)no1	none
COc1cc2c(cc1OC)C(C)N(C(=O)C1COc3ccccc3O1)CC2 (stereo not given)	none
COC(=O)Nc1ccc(S(=O)(=O)N2c3ccccc3CCC2C)cc1 (stereo not given)	none
Cc1ccc2oc(=O)c3cnn(CC(=O)NCCCOC(C)C)c3c2c1	none
CCOC(=O)c1nnn(-c2nn3nnnc3c3ccccc23)c1C	none
O=C(Nc1ccc2oc(-c3ccccc3)nc2c1)c1cccnc1	none
O=C(O)CSc1ccccn1	none
Cc1ccc(Nc2nc(CSc3nnnn3-c3ccccc3)cs2)cc1	none
COc1ccc(C)cc1-n1nnnc1SCc1nc2ccccc2s1	none
C=CCOc1ccc2c(c1)c(S(=O)(=O)c1ccc(C)cc1)cn2COC	none
CCOC(=O)c1c(N)sc(C(=O)Nc2ccc3c(c2)OCO3)c1C	SF1 inhibitor 53
CCn1c(SCC(=O)c2ccc3c(c2)OCCO3)nnc1C(C)C	none
O=c1c2cnn(-c3ccc(F)cc3)c2ncn1Cc1ccccn1	none
Cc1cnc(C(=O)Nc2cccc3cccnc23)cn1	SF1 inhibitor 61
Cc1nc2c(cc(Oc3ccc(S(=O)(=O)N4CCOCC4)cn3)c3ccsc32)s1	none
CC1(C)CC(OC(=O)c2ccco2)CC(C)(C)N1O	none
COc1cc2c(cc1NC(=O)CSc1nnnn1-c1ccccc1)oc1ccccc12	SF1 inhibitor 84
CC(=O)NCCc1nc2ccccc2n1Cc1ccccc1	none
CCN(CC)CCCN1C(=O)C(O)=C(C(=O)c2cc3cccc(OC)c3o2)C1c1ccncc1 (stereo not given)	none
Cc1nnc(SC(=O)N2c3ccccc3Sc3ccccc32)s1	SF1 inhibitor 65
COc1ccc(C)cc1NC(=O)C1CCCN(S(=O)(=O)c2c(C)noc2/C=C/N(C)C)C1 (stereo not given)	none
CN(Cc1nc(-c2ccccn2)no1)S(=O)(=O)c1ccc(Cl)cc1	none
Cc1cc(C)n2cc(CSc3nnnn3C)nc2n1	none
O=C1c2ccccc2C(O)N1Cc1ccc2c(c1)OCO2 (stereo not given)	none
Cc1cccc2[nH]c(-c3ccc(NC(=O)c4ccco4)cc3)nc12	none
CCOC(=O)c1c(NC(=O)CSc2nc(C)cc(C)c2C#N)sc(C(C)=O)c1C	none
O=C(Nc1ccc(F)cc1)c1cccc2c1C(=O)N(Cc1ccccn1)C2	none
O=C1CCN(Cc2nnnn2CC2CCCO2)c2ccccc2N1 (stereo not given)	none
CN(C)C(=O)N1CCCC(C(=O)NCc2ccccc2)C1 (stereo not given)	none
COC(=O)C1CCN(C(=O)NC(C)(C)C)CC1	none
O=C(NCc1ccc(F)cc1)c1noc2c1CCCC2	none
COC(=O)c1c(C)[nH]c(C(=O)OCc2ccc(F)cc2)c1C	none
CCC1CCCCN1C(=O)COc1cc(=O)n(C)c2ccccc12 (stereo not given)	none
CC1CN(c2nc(-c3ccccc3)nc3ccccc23)CC(C)O1 (stereo not given)	none
Cc1occc1C(=O)Nc1ccc2c(c1)OCO2	none
CCN1C(=O)N(CN2CCOCC2)C2C1N(CN1CCOCC1)C(=O)N2CC (stereo not given)	none
COc1ccc2[nH]c(=O)c(CN(C(=O)c3ccco3)C3CCCCC3)cc2c1	none
COc1ccc2c(c1)CCc1c(C(=O)NCCN3CCOCC3)noc1-2	none
COc1nc(OCCNC(=O)Nc2ccccc2)nc(N(C)C)n1	none
O=C(NCc1ccccn1)C1CC(=O)N(C2CCCC2)C1 (stereo not given)	none
COCCn1c(SCC(=O)c2ccccc2)nc2c(c1=O)SC(C)C2 (stereo not given)	none
CCOC(=O)c1c(C)[nH]c(C(=O)COC(=O)C2CC2C)c1C (stereo not given)	none
CCC(C)NC(=O)CCNS(=O)(=O)c1ccc(Br)cc1 (stereo not given)	none
O=C(CSc1cn(Cc2ccccc2)c2ccccc12)Nc1nccs1	none
CCCn1c(NC(=O)C2CCN(S(=O)(=O)c3cccs3)CC2)nc2ccccc21	none
CC(C)n1nc(C(=O)NCCc2ccc(S(N)(=O)=O)cc2)c2ccccc2c1=O	none
CCCCc1c(O)nc(SCC(=O)c2ccccc2)[nH]c1=O	none
CC(NC(=O)Nc1nnc(C(F)(F)F)s1)(C(F)(F)F)C(F)(F)F	SF1 inhibitor 94
CCOc1ccccc1NC(=O)CSc1nc2cccnc2n1C	none
CCCCCOC(=O)c1[nH]c2c(c1C)C(=O)CC(c1ccco1)C2 (stereo not given)	SF1 inhibitor 57
O=C(Nc1ccccc1NC(=O)NC1CCCCC1)NC1CCCCC1	SF1 inhibitor 84
CCOCC(=O)Nc1cccc(Br)c1	none
C=CCn1c(C)cc(C(=O)CSc2nnc(NCc3ccccc3)s2)c1C	none
COc1ccc(-n2c(N)c(C(=O)NCc3ccco3)c3nc4ccccc4nc32)c(OC)c1	none
COc1ccc(OC)c(NC(=O)CSc2nnnn2-c2ccc3c(c2)OCO3)c1	SF1 inhibitor 91
O=C(/C=C\Nc1ccc2c(c1)OCO2)c1ccccn1	SF1 inhibitor 83
CCN1C(=O)/C(=C2/Sc3ccc(OC)cc3N2C)SC1=Nc1cccc(O)c1	SF1 inhibitor 51
Cn1cnnc1SCc1ccc(C#N)cc1Cl	none
COc1cc(CNC2CCC(C)C2)cc(OC)c1 (stereo not given)	none
CCc1ccc(-c2ccc(C(=O)O)cc2)nc1	none
O=C(O)Cc1ccc2[nH]c3ccc(CC(=O)O)cc3c2c1	none
CCN(CC)c1ccc2cc(-c3nnc(-c4ccncc4)o3)c(=O)oc2c1	none
CCCCn1cnc2c(cnn2-c2ccc(Cl)cc2)c1=O	none
CS(=O)(=O)N1CCN(c2ccccc2NC(=O)Cc2ccccc2)CC1	none
CCN1CCN(c2ncc(C(=O)N3CCCc4ccccc43)c3ccccc23)CC1	none
COc1ccc(-n2ncc3c(NCc4ccccn4)ncnc32)cc1	none
Cc1cccc(CN2CCN(CC(=O)NCc3ccc(F)cc3)C2=O)c1	none
CC1CCN(CCCNC(=O)c2ccc(CS(=O)(=O)Cc3ccccc3F)o2)CC1	none
C#CC(C)(C)NC(=O)c1ccccc1OC	none
COc1cccc(CNC(=O)c2nnn(CC(=O)Nc3ccc(C)c(C)c3)c2N)c1	SF1 inhibitor 56
CC(=O)c1ccc(N2CCN(c3ccc(C(F)(F)F)cn3)CC2)cc1	SF1 inhibitor 58
